Several values for one entry are separate records, joined by “and”; a condition that tells them apart may be missing. Equal entries are not always repeated. Some compounds were tested as several samples or in several runs, with calls that do not always agree. Activity calls are given as the source filed them. How the source made its calls: active means hit-call score of the fitted dose curve at least 0.9, where 1 is the maximum; inactive means score below 0.9.
Assays:
[1] = ATG_GLI_CIS: Attagene CIS-FACTORIAL HepG2 Assay for human Zinc Finger Protein GLI1 (AID 2282945); conditions: HepG2, Attagene cis-factorial reporter mRNA, GLI element; actives raise or lower the signal
Method in brief: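 Bidirectional curve fits relative to DMSO, using reporter mRNA levels from RT-PCR plus capillary electrophoresis. Cells were HepG2 transiently carrying cis-regulated reporter constructs, harvested 24 h after dosing.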

[2] = target: Bile acid receptor (Homo sapiens) (UniProt Q96RI1); experiment: ATG_IR1_CIS: Attagene CIS-FACTORIAL HepG2 Assay for human Nuclear Receptor Subfamily 1 Group H Member 4 (NR1H4), IR1 submotif (AID 2282946); conditions: IR1 reporter transcription, actives raise or lower the signal
Method in brief: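 HepG2 cells transiently transfected with multiplexed cis-element reporter units read endogenous transcription factor activity. After 24 h compound exposure, reporter mRNA was quantified by RT-PCR, fluorescent labelling, HpaI digestion and capillary electrophoresis; bidirectional fitting versus DMSO baseline.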

[3] = ATG_ISRE_CIS: Attagene CIS-FACTORIAL HepG2 Assay for human Interferon Regulatory Factor 1 (IRF1) binding to an Interferon-Stimulated Response Element (ISRE) (AID 2282948); conditions: HepG2 ISRE cis-reporter (Attagene), mRNA transcription readout; actives raise or lower the signal
Method in brief: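 Signal reflects induction or loss of ISRE-linked reporter mRNA in transiently transfected HepG2 cells after a 24 h treatment, detected by fluorescent RT-PCR fragments on capillary electrophoresis and normalised to DMSO.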

[4] = ATG_M_32_CIS: Attagene CIS-FACTORIAL HepG2 Assay for M32 Transcription Factor (Internal Marker) (AID 2282949); conditions: HepG2 Attagene cis-factorial M32 reporter, mRNA; actives raise or lower the signal;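 further: background control marker of the multiplexed CIS panel rather than a real target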
Method in brief: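 HepG2 human liver cells transiently transfected with cis-promoter-driven multiple reporter transcription units, dosed 24 h. Reporter mRNA quantified by RT-PCR, FAM-labelled primer extension, HpaI digest and capillary electrophoresis; bidirectional fit versus DMSO baseline.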

[5] = ATG_M_06_CIS: Attagene CIS-FACTORIAL HepG2 Assay for M06 Transcription Factor (Internal Marker) (AID 2282950); conditions: HepG2 Attagene CIS-FACTORIAL M06 internal marker reporter; actives raise or lower the signal
Method in brief: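 Cells (HepG2, transiently carrying cis-driven reporter units) receive chemical for 24 h before RNA isolation. Reporter cDNA is PCR-amplified, FAM-labelled by primer extension, HpaI-digested and sized on a capillary analyser.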

[6] = target: Hypoxia-inducible factor 1-alpha (Homo sapiens) (UniProt Q16665); experiment: ATG_HIF1a_CIS: Attagene CIS-FACTORIAL HepG2 Assay for human Hypoxia Inducible Factor 1 (HIF1A) (AID 2282951); conditions: HepG2 Attagene cis-factorial HIF1a reporter transcription; actives raise or lower the signal
Method in brief: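 Measures endogenous transcription-factor activity through cis-regulated reporter mRNA in HepG2. Cells dosed 24 h; transcripts quantified by RT-PCR with 6-FAM-labelled products separated by capillary electrophoresis; DMSO serves as negative control.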

[7] = target: Hepatocyte nuclear factor 6 (Homo sapiens) (UniProt Q9UBC0); experiment: ATG_HNF6_CIS: Attagene CIS-FACTORIAL HepG2 Assay for human Hepatocyte Nuclear Factor 6 (HNF6) (AID 2282952); conditions: HepG2 Attagene cis-factorial HNF6 reporter transcription; actives raise or lower the signal
Method in brief: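 Readout: fluorescent reporter-transcript fragments resolved by capillary electrophoresis after RT-PCR, reflecting endogenous factor activity in transfected HepG2. Exposure 24 h. Gain or loss of signal fitted bidirectionally against DMSO.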

[8] = ATG_MRE_CIS: Attagene CIS-FACTORIAL HepG2 Assay for human Metal Responsive Element (MRE) (AID 2282954); conditions: HepG2 MRE cis-reporter transcription, Attagene multiplex; actives raise or lower the signal
Method in brief: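 Endogenous MRE-dependent transcription read as reporter mRNA in transiently transfected human HepG2 cells at 24 h. RNA reverse-transcribed, PCR-amplified, labelled and resolved by capillary electrophoresis; gain or loss relative to DMSO.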

[9] = target: Heat shock factor protein 1 (Homo sapiens) (UniProt Q00613); experiment: ATG_HSE_CIS: Attagene CIS-FACTORIAL HepG2 Assay for human Heat Shock Transcription Factor 1 (HSE) (AID 2282953); conditions: HepG2 HSE cis-reporter, Attagene RNA transcription; actives raise or lower the signal
Method in brief: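 Liver-derived HepG2 cells carry transiently introduced multiple reporter units governed by cis promoters. Reporter RNA measured 24 h post-dose through reverse transcription, PCR amplification, fluorescent labelling and capillary electrophoresis, normalised to DMSO.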

[10] = ATG_GRE_CIS: Attagene CIS-FACTORIAL HepG2 Assay for human Glucocorticoid Response Elements (GRE) (AID 2282947); conditions: HepG2 GRE cis-reporter, Attagene multiplex mRNA; actives raise or lower the signal
Method in brief: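 Reporter transcripts read by RT-PCR with capillary electrophoresis fluorescence after a 24 h chemical exposure of HepG2 cells transiently transfected with multiple cis-element reporter units. Gain or loss fitted against DMSO.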

Measured: AC50

Heat shock factor protein 1 (Homo sapiens), sequence (Q00613 whole entry, looked up): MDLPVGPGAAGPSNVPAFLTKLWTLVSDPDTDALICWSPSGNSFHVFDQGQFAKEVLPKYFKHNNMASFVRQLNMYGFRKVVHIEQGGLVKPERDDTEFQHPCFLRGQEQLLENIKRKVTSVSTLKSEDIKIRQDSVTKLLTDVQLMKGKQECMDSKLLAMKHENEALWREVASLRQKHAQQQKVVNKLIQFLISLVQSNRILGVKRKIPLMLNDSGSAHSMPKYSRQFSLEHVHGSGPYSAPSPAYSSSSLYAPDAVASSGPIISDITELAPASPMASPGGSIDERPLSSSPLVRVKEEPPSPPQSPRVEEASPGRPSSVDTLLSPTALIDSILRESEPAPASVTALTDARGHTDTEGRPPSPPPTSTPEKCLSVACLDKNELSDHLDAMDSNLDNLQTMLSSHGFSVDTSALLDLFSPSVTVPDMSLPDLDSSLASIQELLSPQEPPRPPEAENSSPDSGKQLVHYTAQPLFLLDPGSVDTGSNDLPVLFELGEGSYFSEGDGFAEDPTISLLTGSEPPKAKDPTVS
Hypoxia-inducible factor 1-alpha (Homo sapiens), sequence (Q16665 whole entry, looked up): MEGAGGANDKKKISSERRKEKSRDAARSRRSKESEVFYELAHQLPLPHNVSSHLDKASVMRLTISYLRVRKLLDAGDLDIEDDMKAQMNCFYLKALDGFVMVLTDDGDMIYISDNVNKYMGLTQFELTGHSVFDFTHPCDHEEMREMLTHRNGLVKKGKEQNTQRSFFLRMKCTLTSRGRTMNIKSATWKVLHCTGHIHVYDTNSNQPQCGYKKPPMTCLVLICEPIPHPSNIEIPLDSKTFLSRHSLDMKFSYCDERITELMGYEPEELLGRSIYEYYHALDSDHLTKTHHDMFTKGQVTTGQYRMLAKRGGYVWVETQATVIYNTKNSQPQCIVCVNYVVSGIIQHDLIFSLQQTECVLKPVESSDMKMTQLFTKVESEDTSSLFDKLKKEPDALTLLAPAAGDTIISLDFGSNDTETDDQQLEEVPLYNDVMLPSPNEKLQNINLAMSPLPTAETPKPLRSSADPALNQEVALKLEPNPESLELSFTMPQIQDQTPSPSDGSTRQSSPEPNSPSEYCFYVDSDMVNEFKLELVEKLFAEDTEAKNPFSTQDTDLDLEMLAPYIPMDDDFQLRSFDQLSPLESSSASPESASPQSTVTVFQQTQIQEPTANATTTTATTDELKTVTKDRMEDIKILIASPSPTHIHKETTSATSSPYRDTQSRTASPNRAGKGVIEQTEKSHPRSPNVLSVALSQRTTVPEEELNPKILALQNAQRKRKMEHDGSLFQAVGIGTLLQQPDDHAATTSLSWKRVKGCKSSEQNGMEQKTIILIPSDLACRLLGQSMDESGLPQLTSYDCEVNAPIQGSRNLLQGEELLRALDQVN
Hepatocyte nuclear factor 6 (Homo sapiens), sequence (Q9UBC0 whole entry, looked up, the tested form may be a part): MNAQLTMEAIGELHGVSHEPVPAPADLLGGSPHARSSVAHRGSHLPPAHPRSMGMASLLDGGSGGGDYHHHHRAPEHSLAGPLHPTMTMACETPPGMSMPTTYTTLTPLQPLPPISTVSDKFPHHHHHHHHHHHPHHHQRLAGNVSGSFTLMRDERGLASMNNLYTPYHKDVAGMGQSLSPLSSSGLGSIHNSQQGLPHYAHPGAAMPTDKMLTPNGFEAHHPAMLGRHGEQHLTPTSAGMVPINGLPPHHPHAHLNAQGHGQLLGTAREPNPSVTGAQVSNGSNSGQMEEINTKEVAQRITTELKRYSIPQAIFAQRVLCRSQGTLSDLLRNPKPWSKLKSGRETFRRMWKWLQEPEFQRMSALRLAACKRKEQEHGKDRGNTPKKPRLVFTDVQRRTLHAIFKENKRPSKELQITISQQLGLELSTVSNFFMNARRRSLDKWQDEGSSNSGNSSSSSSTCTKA
Bile acid receptor (Homo sapiens), sequence (Q96RI1 whole entry, looked up): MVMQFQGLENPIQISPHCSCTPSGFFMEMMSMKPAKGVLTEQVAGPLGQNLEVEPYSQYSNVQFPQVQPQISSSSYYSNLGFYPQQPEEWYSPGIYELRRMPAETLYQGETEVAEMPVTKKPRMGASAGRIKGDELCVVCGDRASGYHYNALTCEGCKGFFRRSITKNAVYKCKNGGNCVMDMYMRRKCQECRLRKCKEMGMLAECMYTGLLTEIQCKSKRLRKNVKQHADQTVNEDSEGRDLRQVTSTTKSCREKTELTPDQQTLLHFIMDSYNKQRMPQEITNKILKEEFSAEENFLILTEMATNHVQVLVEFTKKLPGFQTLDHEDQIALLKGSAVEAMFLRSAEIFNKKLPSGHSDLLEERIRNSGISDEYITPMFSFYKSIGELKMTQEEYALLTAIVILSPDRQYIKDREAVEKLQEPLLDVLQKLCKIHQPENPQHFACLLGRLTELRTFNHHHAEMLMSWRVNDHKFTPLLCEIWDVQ

O=C(O)c1ccc2c(c1)nc(C(=O)NC1CCN(C3CC3)CC1)n2Cc1cc(-c2ccc(Cl)s2)on1
inactive: [1] | [2] | [3] | [4] | [5] | [6] | [7] | [8]

CC(C)C(=O)Nc1ccc([N+](=O)[O-])c(C(F)(F)F)c1
active: [9] 167 µM | [8] 100 µM
inactive: [1] | [2] | [3] | [4] | [5] | [7]

OCCNCCO
inactive: [1] | [10] | [3] | [4] | [5] | [6] | [7] | [9] | [8]

CCCCCCCCCC
inactive: [1] | [2] | [3] | [4] | [5] | [6] | [7] | [8]

c1ccc2ncccc2c1
inactive: [1] | [10] | [3] | [4] | [5] | [6] | [7] | [8]

COCc1nnc(-c2ccc[n+]([O-])c2)n1-c1c(Cl)c(Cl)cc2[nH]c(=O)c(=O)[nH]c12
inactive: [1] | [2] | [3] | [4] | [5] | [6] | [7] | [8]

CNC(C)=O
inactive: [1] | [10] | [3] | [4] | [5] | [6] | [7] | [9] | [8]

CCn1nc(C)c2c1C(=O)NCC(c1ccc(O)cc1)=N2
inactive: [1] | [10] | [3] | [4] | [5] | [6] | [7] | [9] | [8]

Cc1ncc([C@@H](CCCCCCc2ccc3c(n2)NCCC3)CC(=O)O)cn1
inactive: [1] | [2] | [3] | [4] | [5] | [6] | [7] | [9] | [8]

O=C(O)c1cccc(C[C@@H]2COc3ccc(OCc4nc5cc(F)ccc5s4)cc3[C@@H]2O)c1
inactive: [1] | [10] | [4] | [5] | [6] | [7]
active: [3] 163 µM | [9] 168 µM | [8] 154 µM

CCc1cccc(CC)c1N
inactive: [1] | [10] | [3] | [4] | [5] | [6] | [7] | [8]

O=C(NO)C1(NS(=O)(=O)c2ccc(Oc3ccc(F)cc3)cc2)CCOCC1
inactive: [1] | [10] | [3] | [4] | [5] | [6] | [7] | [9] | [8]

CCOc1ccc2[nH]cc(C(=O)NCc3ccccc3)c(=O)c2n1
inactive: [1] | [2] | [3] | [4] | [5] | [6] | [7] | [8]

OC(CCl)CCl
inactive: [1] | [10] | [3] | [4] | [5] | [6] | [7] | [9] | [8]

CCc1ccc(O)c(C(C)(C)C)c1
inactive: [1] | [10] | [3] | [4] | [5] | [7] | [9] | [8]
active: [6] 56.3 µM

CCCCC(CC)C(=O)OCCOCCOCCOC(=O)C(CC)CCCC (stereo not drawn)
inactive: [1] | [10] | [3] | [4] | [5] | [6] | [7] | [8]

OCc1c[nH]c2ccccc12
inactive: [1] | [2] | [4] | [5] | [6] | [7]
active: [6] 2.91 µM and 19.8 µM and 1.45 µM | [9] 176 µM [middle of 5 runs]

NC(=O)NN=Cc1ccc([N+](=O)[O-])o1
inactive: [1] | [10] | [3] | [4] | [5] | [7] | [9] | [8]

NC(N)=O
inactive: [1] | [4] | [5] | [6] | [7] | [8]

Cc1ccc(S(=O)(=O)NC(=O)NN2CCCCCC2)cc1
inactive: [1] | [10] | [4] | [5] | [7] | [9] | [8]

NC(=O)N1c2ccccc2C=Cc2ccccc21
inactive: [1] | [4] | [5] | [6] | [7] | [8]

CC(C)c1nnc2ccc(-c3ocnc3-c3cc(F)ccc3F)cn12
active: [8] 100 µM
inactive: [1] | [10] | [3] | [4] | [5] | [6] | [9]

CCCCN1C(=O)[C@@H]([C@H](O)C2CCCCC2)NC(=O)C12CCN(Cc1ccc(Oc3ccc(C(=O)O)cc3)cc1)CC2
active: [8] 75.8 µM
inactive: [1] | [4] | [5] | [6] | [7]

CCCCCCCC1CCC(=O)O1 (stereo not drawn)
inactive: [1] | [10] | [3] | [4] | [5] | [6] | [9] | [8]

Cn1cc[nH]c1=S
inactive: [1] | [4] | [5] | [9] | [8]

CCCc1ccccc1
active: [6] 60.7 µM
inactive: [1] | [10] | [4] | [5] | [7] | [9] | [8]

CC[C@H](C)C(=O)O[C@H]1C[C@H](O)C=C2C=C[C@H](C)[C@H](CC[C@@H](O)C[C@@H](O)CC(=O)O)[C@H]21
inactive: [1] | [10] | [4] | [5] | [6] | [7] | [9] | [8]

CCCCOC(=O)c1ccccc1
inactive: [1] | [10] | [4] | [5] | [6] | [7] | [8]

C=CN1CCCC1=O
inactive: [1] | [3] | [4] | [5] | [6] | [7] | [9] | [8]

CC(=O)c1ccccc1
inactive: [1] | [3] | [4] | [5] | [6] | [7] | [8]

CCCCCCCC/C=C\CCCCCCCC(=O)OC[C@@H](O)[C@H]1OC[C@H](O)[C@H]1O
inactive: [1] | [10] | [4] | [5] | [6] | [7] | [8]

COS(C)(=O)=O
inactive: [1] | [10] | [4] | [5] | [6] | [7] | [8]

CCCC(CCC)C(=O)O
inactive: [1] | [10] | [3] | [4] | [5] | [6] | [8]

O=C(N[C@H](CO)[C@H](O)c1ccc([N+](=O)[O-])cc1)C(Cl)Cl
inactive: [1] | [4] | [5] | [7] | [8]

CCCCCCOC(=O)CC(CC(=O)OCCCCCC)(OC(=O)CCC)C(=O)OCCCCCC
inactive: [1] | [10] | [4] | [5] | [6] | [7] | [8]

CCCCCCCCN(C)C
inactive: [1] | [10] | [4] | [5] | [6] | [7] | [8]

CCCCCCCCCCCCCCO
inactive: [1] | [4] | [5] | [6] | [8]
active: [7] 177 µM

OC[C@H]1O[C@@H]2O[C@H]3[C@H](O)[C@@H](O)[C@@H](O[C@H]4[C@H](O)[C@@H](O)[C@@H](O[C@H]5[C@H](O)[C@@H](O)[C@@H](O[C@H]6[C@H](O)[C@@H](O)[C@@H](O[C@H]7[C@H](O)[C@@H](O)[C@@H](O[C@H]1[C@H](O)[C@H]2O)O[C@@H]7CO)O[C@@H]6CO)O[C@@H]5CO)O[C@@H]4CO)O[C@@H]3CO
inactive: [1] | [10] | [4] | [5] | [6] | [7] | [9] | [8]

CCOC(N)=O
inactive: [1] | [4] | [5] | [6] | [7] | [9] | [8]

O=C1CN(N=Cc2ccc([N+](=O)[O-])o2)C(=O)N1
active: [6] 27.3 µM
inactive: [1] | [10] | [4] | [5] | [9] | [8]

OC(Cn1cncn1)(Cn1cncn1)c1ccc(F)cc1F
inactive: [1] | [10] | [4] | [5] | [6] | [7] | [8]

c1ccc(C(O[C@@H]2CCCN(CCc3ccc4c(c3)OCO4)C2)c2ccccc2)cc1
inactive: [1] | [10] | [4] | [5] | [7]
active: [6] 47.1 µM | [8] 33 µM

NNC(=O)c1ccncc1
inactive: [1] | [10] | [4] | [5] | [7] | [8]

O=C(O)CO
inactive: [1] | [4] | [5] | [6] | [7] | [9] | [8]

OCC(CO)(CO)CO
inactive: [1] | [4] | [5] | [6] | [7] | [9] | [8]
